Measured values reported in PubChem BioAssay (Tox21).
Unmarked numbers belong to inactive results. Records with an inconclusive call do not appear. Activity calls are given as the source filed them. Unless noted, calls follow the shape of the dose curve; as a rule, active = well fitted curve in the direction sought with a large enough effect in the repeat runs; inconclusive = weak or mixed curves; inactive = no such curve, though single readings can be large; an effect the other way counts as inactive or inconclusive.

Molecular target: Androgen receptor (Homo sapiens) (UniProt P10275)
Experiment: qHTS assay to identify small molecule antagonists of the androgen receptor (AR) signaling pathway (AID 743035; active = well fitted inhibition curve with a large enough effect in the signal ratio in the repeat runs, not every such curve was filed as active; the % refers to the signal ratio)
Settings: HEK293 AR-UAS-bla, R1881-stimulated, beta-lactamase FRET, 16 h; series mostly up to 58.5 µM; activity change, negative = inhibition: at the top concentration
How it was run: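 Reporter HEK293 cells were exposed to compounds and R1881 overnight (16 h, 37C); beta-lactamase activity was then quantified by FRET fluorescence.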
% is scaled to controls: 0 for no effect and ±100 for the full control effect.

Chain of Androgen receptor (Homo sapiens) (P10275 whole entry, looked up): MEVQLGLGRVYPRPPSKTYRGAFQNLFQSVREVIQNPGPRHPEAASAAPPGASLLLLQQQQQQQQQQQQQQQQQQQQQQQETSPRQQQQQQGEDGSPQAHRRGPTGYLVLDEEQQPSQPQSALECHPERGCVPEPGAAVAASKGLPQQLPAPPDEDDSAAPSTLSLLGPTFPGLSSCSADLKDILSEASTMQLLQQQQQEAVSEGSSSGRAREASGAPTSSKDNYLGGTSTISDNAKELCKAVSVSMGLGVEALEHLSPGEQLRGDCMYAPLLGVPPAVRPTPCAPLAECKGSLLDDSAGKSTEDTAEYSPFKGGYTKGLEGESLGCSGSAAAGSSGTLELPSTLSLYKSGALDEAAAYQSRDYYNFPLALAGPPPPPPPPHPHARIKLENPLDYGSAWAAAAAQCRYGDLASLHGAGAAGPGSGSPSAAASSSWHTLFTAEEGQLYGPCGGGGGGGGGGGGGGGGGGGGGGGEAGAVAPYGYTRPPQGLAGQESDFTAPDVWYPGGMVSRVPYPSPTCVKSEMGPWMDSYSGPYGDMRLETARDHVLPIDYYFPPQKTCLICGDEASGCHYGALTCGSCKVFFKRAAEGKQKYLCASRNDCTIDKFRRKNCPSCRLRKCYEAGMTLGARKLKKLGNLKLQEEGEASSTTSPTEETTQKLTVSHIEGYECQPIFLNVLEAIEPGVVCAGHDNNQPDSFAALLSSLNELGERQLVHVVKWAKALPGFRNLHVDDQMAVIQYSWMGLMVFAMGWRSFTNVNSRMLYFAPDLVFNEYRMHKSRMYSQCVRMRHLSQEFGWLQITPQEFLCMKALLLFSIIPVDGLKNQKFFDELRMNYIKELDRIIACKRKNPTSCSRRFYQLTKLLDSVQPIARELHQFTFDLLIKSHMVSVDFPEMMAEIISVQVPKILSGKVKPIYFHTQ

| Compound | activity change, negative = inhibition |
| --- | --- |
| CC1=NN(c2cccc(S(=O)(=O)O)c2)C(=O)C1 | -7.49% |
| COCCOC[C@H](CC1(C(=O)NC2CCC(C(=O)O)CC2)CCCC1)C(=O)Oc1ccc2c(c1)CCC2 (stereo not given in full) | -14.5% |
| CCCCS(=O)(=O)N[C@@H](Cc1ccc(OCCCCC2CCNCC2)cc1)C(=O)O | -0.418% |

Molecular target: Androgen receptor (Homo sapiens) (UniProt P10275)
Experiment: qHTS assay to identify small molecule agonists of the androgen receptor (AR) signaling pathway (AID 743036; active = well fitted activation curve with a large enough effect in the signal ratio in the repeat runs, with a control signal flat, not every such curve was filed as active; the % refers to the signal ratio)
Settings: HEK293 AR-UAS-bla GripTite, beta-lactamase FRET ratio, 16 h; series mostly up to 62.4 µM; activation: at the top concentration
How it was run: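 HEK293 cells stably carrying a UAS-driven beta-lactamase reporter (GeneBLAzer AR-UAS-bla-GripTite) were plated at 2,000 cells/well, rested 4 h at 37C, then exposed to compounds in DMSO for 16 h. LiveBLAzer B/G FRET substrate was added for 2 h at room temperature; fluorescence read.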

| Compound | activation |
| --- | --- |
| CC1=NN(c2cccc(S(=O)(=O)O)c2)C(=O)C1 | 18.7% |
| COCCOC[C@H](CC1(C(=O)NC2CCC(C(=O)O)CC2)CCCC1)C(=O)Oc1ccc2c(c1)CCC2 (stereo not given in full) | -13.2% |
| CNC(=O)Nc1ccc(Cl)c(Cl)c1 | -14.7% |
| COC(=O)Nc1ccc(Cl)c(Cl)c1 | -2.96% |

Molecular target: Androgen receptor (Homo sapiens) (UniProt P10275)
Experiment: qHTS assay to identify small molecule agonists of the androgen receptor (AR) signaling pathway using the MDA cell line (AID 743040; also: nearly all actives have a fitted effect of over 20% in size)
Settings: MDA-kb2 AR-luc cells, MMTV luciferase, 16 h; series mostly up to 70.3 µM; activity change: at the top concentration
How it was run: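 Stable MMTV-luciferase reporter in MDA-kb2 cells; note the promoter carries GR as well as AR response elements. 16 h compound treatment, 37C, 0% CO2; ONE-Glo luminescence endpoint.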

| Compound | activity change |
| --- | --- |
| Cc1ccc(C(=O)c2ccc(CC(=O)O)n2C)cc1 | 1.29% [at 32.5 µM, stronger effect = higher value] |
| CC1=NN(c2cccc(S(=O)(=O)O)c2)C(=O)C1 | 7.47% |
| COCCOC[C@H](CC1(C(=O)NC2CCC(C(=O)O)CC2)CCCC1)C(=O)Oc1ccc2c(c1)CCC2 (stereo not given in full) | 1.46% |
| CNC(=O)Nc1ccc(Cl)c(Cl)c1 | -1.45% |
| COC(=O)Nc1ccc(Cl)c(Cl)c1 | -1.21% |
| CCCCS(=O)(=O)N[C@@H](Cc1ccc(OCCCCC2CCNCC2)cc1)C(=O)O | 0.0857% |

System: not listed separately
Experiment: qHTS assay to identify small molecule antagonists of the androgen receptor (AR) signaling pathway using the MDA cell line - cell viability counter screen (AID 743041; also: nearly all actives have a fitted effect of over 45% in size)
Settings: MDA-kb2 viability, CellTiter-Fluor, 16 h, cells co-treated with R1881 androgen agonist; series mostly up to 70.3 µM; viability change, negative = cytotoxic: at the top concentration
How it was run: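 Using the breast carcinoma line MDA-kb2 AR-luc, test chemicals were co-incubated with R1881 for 16 h; CellTiter-Fluor reagent, added at 15.5 h, provided a fluorescence measure of live cells.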

| Compound | viability change, negative = cytotoxic | Potency |
| --- | --- | --- |
| Nc1ccn([C@@H]2O[C@H](CO)[C@@H](O)C2(F)F)c(=O)n1 | -1.86% |  |
| Clc1cc(Cl)c(Cl)nc1Cl | 3.06% |  |
| C=COC(=O)C(C)(CC)CCC(C)C (stereo not given) | 1.02% |  |
| CC1=NS(=O)(=O)c2cc(Cl)ccc2N1 | -0.691% |  |
| CN(C)CCN(C)CCN(C)C | 5.1% |  |
| CN(C)[C@@H]1C(=O)C(C(=O)NCN2CCCC2)=C(O)[C@@]2(O)C(=O)C3=C(O)c4c(O)cccc4[C@@](C)(O)C3C[C@@H]12 (stereo not given in full) |  | inactive |
| CC(C)CC(C)(N)C#N (stereo not given) | -12.6% [at 95 µM] |  |
| C=C(C)C(=O)OCCOCCOCCOCCOC(=O)C(=C)C | 3.54% |  |
| CO[C@@]1(NC(=O)C(C(=O)O)c2ccc(O)cc2)C(=O)N2C(C(=O)O)=C(CSc3nnnn3C)CO[C@@H]21 (stereo not given in full) | 1.95% [at 32.5 µM] |  |
| C[N+]1(C)CCCC(OC(=O)C(O)(c2ccccc2)c2ccccc2)C1 (stereo not given) | -4.78% [at 32.5 µM] |  |
| CN1CCC(=C2c3ccccc3CCc3cccnc32)CC1 | -0.765% |  |
| NO | -0.89% [at 95 µM] |  |
| O=C(CO)[C@@H](O)[C@H](O)[C@H](O)CO |  | inactive |
| CC1=NN(c2cccc(S(=O)(=O)O)c2)C(=O)C1 | 3.47% |  |
| O=C(c1ccccc1)C1(O)CCCCC1 | 12.7% |  |
| [O-][n+]1cccc(CO)c1 | 1.72% |  |

| Compound | viability change, negative = cytotoxic | Potency |
| --- | --- | --- |
| CCCCCCCCCCCCCCCCCCO | 2.75% |  |
| OCCc1ccccn1 | 2.05% |  |
| Nc1ccn([C@@H]2O[C@H](CO)[C@@H](O)C2O)c(=O)n1 (stereo not given in full) |  | inactive |
| COCCOC[C@H](CC1(C(=O)NC2CCC(C(=O)O)CC2)CCCC1)C(=O)Oc1ccc2c(c1)CCC2 (stereo not given in full) | -7.3% |  |
| COc1cc(-c2ccc(=O)[nH]n2)ccc1OC(F)F | -16% |  |
| CC(=O)c1cnccn1 | 2.79% [at 95 µM] |  |
| CCCCc1ccc2c(n1)[C@@H](c1ccc(OC)cc1C[C@H](C)C(=O)O)[C@H](C(=O)O)[C@H]2c1ccc2c(c1)OCO2 | -4.25% |  |
| CNC(=O)Nc1ccc(Cl)c(Cl)c1 | -2.33% |  |
| O=C(O)c1cc(C(=O)O)cc(C(=O)O)c1 | -0.56% [at 95 µM] |  |
| COC(=O)Nc1ccc(Cl)c(Cl)c1 | -5.03% |  |
| CCC(C(=O)NC(=O)NC(C)=O)c1ccccc1 (stereo not given) | 6.37% |  |
| CCCCS(=O)(=O)N[C@@H](Cc1ccc(OCCCCC2CCNCC2)cc1)C(=O)O | 3.57% |  |
| CCC(C)(CN(C)C)OC(=O)c1ccccc1 (stereo not given) | -1.43% [at 32.5 µM] |  |
| OCCCCCO | 8.45% [at 95 µM] |  |
| CC[N+](CC)(CC(=O)Nc1c(C)cccc1C)Cc1ccccc1 (tested in a mixture with another compound) | 6.8% |  |

Molecular target: Androgen receptor (Homo sapiens) (UniProt P10275)
Experiment: qHTS assay to identify small molecule antagonists of the androgen receptor (AR) signaling pathway using the MDA cell line (AID 743042; also: nearly all actives have a fitted effect of over 55% in size)
Settings: MDA-kb2 AR-luc, MMTV luciferase, R1881 antagonist, 16 h; series mostly up to 70.3 µM; activity change, negative = inhibition: at the top concentration
How it was run: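 Antagonist mode: compounds plus R1881 agonist added to MDA-kb2 AR-luc cells, incubated 16 h at 37C. Luciferase reporter luminescence quantified, with multiplexed CellTiter-Fluor readout for cell viability.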

| Compound | activity change, negative = inhibition |
| --- | --- |
| Cc1ccc(C(=O)c2ccc(CC(=O)O)n2C)cc1 | 4.95% [at 32.5 µM] |
| CC1=NN(c2cccc(S(=O)(=O)O)c2)C(=O)C1 | -12.7% |
| COCCOC[C@H](CC1(C(=O)NC2CCC(C(=O)O)CC2)CCCC1)C(=O)Oc1ccc2c(c1)CCC2 (stereo not given in full) | -20.7% |
| CNC(=O)Nc1ccc(Cl)c(Cl)c1 | -15.4% |
| COC(=O)Nc1ccc(Cl)c(Cl)c1 | -10.9% |
| CCCCS(=O)(=O)N[C@@H](Cc1ccc(OCCCCC2CCNCC2)cc1)C(=O)O | 4.43% |
